The full list was thinned out, with the strongest signals kept by preference.
Tests used:
Assay in all cases: glycan array binding signal (z-score within array); higher = stronger binding
Settings in all cases: glycan notation: IUPAC condensed, linker removed
[1] = molecular target: Fuc(a1-2)Gal(b1-3)GalNAc(b1-3)Gal(a1-4)Gal(b1-4)Glc
Procedure, shortened: (§1)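 The binding signal is a Z-score computed within each array. Data were drawn from 3228 arrays in the Consortium for Functional Glycomics database, restricted to those with a known protein sequence. Scores were averaged over arrays of the same protein sequence at different concentrations or buffers, and over linkers, and negative values can be taken as non-binding.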

Fuc(a1-2)Gal(b1-4)GlcNAc = molecular target: Fuc(a1-2)Gal(b1-4)GlcNAc
Procedure, shortened: as §1

[2] = molecular target: Fuc(a1-2)Gal(b1-4)GlcNAc(b1-3)Gal(b1-4)GlcNAc
Procedure, shortened: as §1

[3] = molecular target: Fuc(a1-2)[Gal(a1-3)]Gal(b1-4)Glc
Procedure, shortened: as §1

[4] = molecular target: Fuc(a1-2)[Gal(a1-4)]Gal(b1-4)GlcNAc
Procedure, shortened: as §1

[5] = molecular target: Fuc(a1-2)[GalNAc(a1-3)]Gal(b1-4)GlcNAc
Procedure, shortened: as §1

[6] = molecular target: Fuc(a1-3)[Gal(b1-4)]GlcNAc(b1-2)Man(a1-6)[Gal(b1-4)GlcNAc(b1-2)Man(a1-3)]Man(b1-4)GlcNAc(b1-4)GlcNAc
Procedure, shortened: as §1

[7] = molecular target: Fuc(a1-3)[Gal3S(b1-4)]GlcNAc6S
Procedure, shortened: as §1

Gal(b1-3)Gal(b1-4)GlcNAc = molecular target: Gal(b1-3)Gal(b1-4)GlcNAc
Procedure, shortened: as §1

Gal(b1-4)Glc6S = molecular target: Gal(b1-4)Glc6S
Procedure, shortened: as §1

[8] = molecular target: Gal(b1-4)GlcNAc(b1-2)Man(a1-3)[Gal(b1-4)GlcNAc(b1-2)Man(a1-6)]Man(b1-4)GlcNAc(b1-4)GlcNAc
Procedure, shortened: as §1

[9] = molecular target: Gal(b1-4)GlcNAc(b1-3)[Gal(b1-4)GlcNAc(b1-6)]Gal(b1-4)GlcNAc
Procedure, shortened: as §1

[10] = molecular target: Gal(b1-4)GlcNAc(b1-6)[Gal(b1-3)]GalNAc
Procedure, shortened: as §1

[11] = molecular target: Gal3S(b1-4)[Fuc(a1-3)]Glc
Procedure, shortened: as §1

Gal3S6S(b1-4)GlcNAc6S = molecular target: Gal3S6S(b1-4)GlcNAc6S
Procedure, shortened: as §1

GlcNAc(b1-3)GalNAc = molecular target: GlcNAc(b1-3)GalNAc
Procedure, shortened: as §1

[12] = molecular target: GlcNAc(b1-3)[GlcNAc(b1-4)][GlcNAc(b1-6)]GlcNAc
Procedure, shortened: as §1

[13] = molecular target: Man(a1-2)Man(a1-3)[Man(a1-2)Man(a1-6)]Man
Procedure, shortened: as §1

[14] = molecular target: Neu5Ac(a2-3)Gal(b1-4)GlcNAc(b1-3)Gal(b1-4)[Fuc(a1-3)]GlcNAc
Procedure, shortened: as §1

[15] = molecular target: Neu5Ac(a2-8)Neu5Ac(a2-8)Neu5Ac
Procedure, shortened: as §1

[16] = molecular target: Fuc(a1-2)[GalNAc(a1-4)]Gal(b1-4)GlcNAc
Procedure, shortened: as §1

[17] = molecular target: Fuc(a1-3)[Gal(b1-4)]GlcNAc(b1-4)Gal(b1-4)[Fuc(a1-3)]GlcNAc
Procedure, shortened: as §1

[18] = molecular target: Fuc(a1-3)[Gal3S(b1-4)]GlcNAc
Procedure, shortened: as §1

Gal(b1-3)GlcNAc = molecular target: Gal(b1-3)GlcNAc
Procedure, shortened: as §1

[19] = molecular target: Gal(b1-4)GlcNAc(b1-3)Gal(b1-4)GlcNAc(b1-3)Gal(b1-4)GlcNAc
Procedure, shortened: as §1

Gal3S(b1-4)Glc6S = molecular target: Gal3S(b1-4)Glc6S
Procedure, shortened: as §1

Gal6S(b1-4)Glc = molecular target: Gal6S(b1-4)Glc
Procedure, shortened: as §1

Gal6S(b1-4)Glc6S = molecular target: Gal6S(b1-4)Glc6S
Procedure, shortened: as §1

GalNAc(a1-3)GalNAc = molecular target: GalNAc(a1-3)GalNAc
Procedure, shortened: as §1

Glc(a1-6)Glc(a1-6)Glc = molecular target: Glc(a1-6)Glc(a1-6)Glc
Procedure, shortened: as §1

[20] = molecular target: GlcNAc(b1-4)GlcNAc(b1-4)GlcNAc(b1-4)GlcNAc(b1-4)GlcNAc
Procedure, shortened: as §1

Kdn(a2-3)Gal(b1-4)GlcNAc = molecular target: Kdn(a2-3)Gal(b1-4)GlcNAc
Procedure, shortened: as §1

[21] = molecular target: Neu5Ac(a2-3)Gal(b1-4)GlcNAc(b1-2)Man(a1-3)[GlcNAc(b1-2)Man(b1-4)GlcNAc(b1-2)Man(a1-6)]Man(b1-4)GlcNAc(b1-4)GlcNAc
Procedure, shortened: as §1

[22] = molecular target: Neu5Ac(a2-6)Gal(b1-4)GlcNAc(b1-3)Gal(b1-4)[Fuc(a1-3)]GlcNAc(b1-3)Gal(b1-4)[Fuc(a1-3)]GlcNAc
Procedure, shortened: as §1

[23] = molecular target: Neu5Ac(a2-8)Neu5Ac(a2-3)[GalNAc(b1-4)]Gal(b1-4)Glc
Procedure, shortened: as §1

B1: MCI4 (Toxoplasma gondii), Q9XZH7 (protein)
chain: MRASLPVHLVVCTQLSAVWFGVAKAHGGHRLEPHVPGFLQGFTDITPAGDDVSANVTSSEPAKLDLSCVHSDNKGSRAPTIGEPVPDVSLEQCAAQCKAVDGCTHFTYNDDSKMCHVKEGKPDLYDLTGGKTASRSCDRSCFEQHVSYEGAPDVMTAMVTSQSADCQAACAADPSCEIFTYNEHDQKCTFKGRGFSAFKERGVLGVTSGPKQFCDEGGKLTQEEMEDQISGCIQLSDVGSMTADLEEPMEADSVGACMERCRCDGRCTHFTFNDNTRMCYLKGDKMQLYSSPGDRTGPKSCDSSCFSNGVSYVDDPATDVETVFEISHPIYCQVICAANPLCTVFQWYASEAKCVVKRKGFYKHRKTGVTGVTVGPREFCDFGGSIRDREEADAVGSDDGLNAEATMANSPDFHDEVECVHTGNIGSKAQTIGEVKRASSLSECRARCQAEKECSHYTYNVKSGLCYPKRGKPQFYKYLGDMTGSRTCDTSCLRRGVDYSQGPEVGKPWYSTLPTDCQVACDAEDACLVFTWDSATSRCYLIGSGFSAHRRNDVDGVVSGPYTFCDNGENLQVLEAKDTE
Question: How did the “glycan array binding signal (z-score)” value [1] turn out when B1 was run?
Answer: -0.22

Question: What about the “glycan array binding signal (z-score)” value (Fuc(a1-2)Gal(b1-4)GlcNAc) of the same binder?
Answer: -0.204

Question: And the “glycan array binding signal (z-score)” value [2]?
Answer: -0.214

Question: What about the “glycan array binding signal (z-score)” value [3] of the same binder?
Answer: -0.206

Question: What about the “glycan array binding signal (z-score)” value [4] of the same binder?
Answer: -0.203

Question: What about the “glycan array binding signal (z-score)” value [5] of the same binder?
Answer: -0.21

Question: And the “glycan array binding signal (z-score)” value [6]?
Answer: -0.201

Question: And the “glycan array binding signal (z-score)” value [7]?
Answer: -0.225

Question: What about the “glycan array binding signal (z-score)” value (Gal(b1-3)Gal(b1-4)GlcNAc) of the same binder?
Answer: 5.93

Question: And the “glycan array binding signal (z-score)” value (Gal(b1-4)Glc6S)?
Answer: 5.04

Question: What about the “glycan array binding signal (z-score)” value [8] of the same binder?
Answer: 4.68

Question: And the “glycan array binding signal (z-score)” value [9]?
Answer: 7.5

Question: And the “glycan array binding signal (z-score)” value [10]?
Answer: 5.16

Question: What about the “glycan array binding signal (z-score)” value [11] of the same binder?
Answer: -0.213

Question: What about the “glycan array binding signal (z-score)” value (Gal3S6S(b1-4)GlcNAc6S) of the same binder?
Answer: -0.228

Question: What about the “glycan array binding signal (z-score)” value (GlcNAc(b1-3)GalNAc) of the same binder?
Answer: -0.203

Question: What about the “glycan array binding signal (z-score)” value [12] of the same binder?
Answer: -0.202

Question: What about the “glycan array binding signal (z-score)” value [13] of the same binder?
Answer: -0.213

Question: And the “glycan array binding signal (z-score)” value [14]?
Answer: -0.217

Question: What about the “glycan array binding signal (z-score)” value [15] of the same binder?
Answer: -0.217

B2: CBM32-1 (Clostridium perfringens) (protein)
chain: MGSSHHHHHHSSGLVPRGSHMASGVEITEGVTVTAKGNTEGNTADLAIDGDLSTYWESSNDYKWIEVDLGGIYELSKIEIFNKDEAVYKYNIYASEDGENFNKIAYKNNDNVSDSNGNVHTIDNVRAGKIRIDVVQNSNSDRVNIAEINVFG
Question: B2 was tested. Which “glycan array binding signal (z-score)” value [1] did it give?
Answer: -0.205

Question: And the “glycan array binding signal (z-score)” value [16]?
Answer: 0.059

Question: What about the “glycan array binding signal (z-score)” value [17] of the same binder?
Answer: 0.331

Question: What about the “glycan array binding signal (z-score)” value [18] of the same binder?
Answer: -0.283

Question: What about the “glycan array binding signal (z-score)” value (Gal(b1-3)GlcNAc) of the same binder?
Answer: -0.333

Question: And the “glycan array binding signal (z-score)” value [19]?
Answer: 0.889

Question: What about the “glycan array binding signal (z-score)” value (Gal3S(b1-4)Glc6S) of the same binder?
Answer: 3.21

Question: And the “glycan array binding signal (z-score)” value (Gal3S6S(b1-4)GlcNAc6S)?
Answer: 5.08

Question: And the “glycan array binding signal (z-score)” value (Gal6S(b1-4)Glc)?
Answer: 0.513

Question: And the “glycan array binding signal (z-score)” value (Gal6S(b1-4)Glc6S)?
Answer: 4.39

Question: And the “glycan array binding signal (z-score)” value (GalNAc(a1-3)GalNAc)?
Answer: -0.173

Question: What about the “glycan array binding signal (z-score)” value (Glc(a1-6)Glc(a1-6)Glc) of the same binder?
Answer: -0.279

Question: What about the “glycan array binding signal (z-score)” value [20] of the same binder?
Answer: 5.14

Question: What about the “glycan array binding signal (z-score)” value (Kdn(a2-3)Gal(b1-4)GlcNAc) of the same binder?
Answer: -0.439

Question: And the “glycan array binding signal (z-score)” value [21]?
Answer: 3.77

Question: And the “glycan array binding signal (z-score)” value [22]?
Answer: 0.193

Question: And the “glycan array binding signal (z-score)” value [23]?
Answer: -0.358
